From ChEMBL document CHEMBL1157539, “Thousands of chemical starting points for antimalarial lead identification” (Nature, 2010) come the findings set out here.

Holding throughout (type): functional
In assay [1] the test system is Plasmodium falciparum. The assay is described as follows: GSK_TCMDC: Inhibition of Plasmodium falciparum 3D7 in whole red blood cells, using parasite LDH activity as an index of growth. Test compounds present at 2uM.
Assay [2] relates to Plasmodium falciparum. The assay is described as follows: GSK_TCMDC: Inhibition of Plasmodium falciparum Dd2 in whole red blood cells, using parasite LDH activity as an index of growth. Test compounds present at 2uM.
For assay [3], the system named is HepG2. As to the kind of experiment: GSK_TCMDC: Percent inhibition of human HepG2 cell line. Test compounds present at 10uM.

Take `Cl.O=C(NCCCCN1CCC(c2ccc3c(c2OCCO)CCCC3)CC1)c1ccc2oc(-c3ccc(C(F)(F)F)cc3)cc2c1`: the results for the Inhibition in assay [1], in assay [2] and in assay [3] were 93%, 56% and 54%, respectively.
For the molecule `CC1CN(c2ccc(C(=O)NCC3CC3)cc2NC(=O)OCc2ccccc2)CC(C)O1.O=C(O)C(F)(F)F` (centres undefined), the Inhibition (usually how much of the control response was suppressed) is recorded as 91% in assay [1], 76% in assay [2] and 0% in assay [3].
For `CCOC(=O)Cn1ccc2c(NCc3ccccc3)nc(C)nc21` the same measures were 96%, 0% and 64%.
On to `Cl.Cn1ncc2c3c(CCN4CCC(NCc5ccc6c(c5)NC(=O)CO6)CC4)c(Cl)cnc3ccc21`, for which the Inhibition in assay [1] was 100%; in assay [2] it was 92%; in assay [3], 18%.
As to `O=C(Cc1c[nH]cn1)Nc1cccc(-c2ccc(-c3nc4cc(F)ccc4[nH]3)cc2)c1`, the Inhibition in assay [1] is listed as 100%; in assay [2], 84%; in assay [3], 4%.
`Cl.N#Cc1ccc2c(c1)CN(CCC1CCC(NC(=O)c3cc4cc(OC(F)(F)F)ccc4[nH]3)CC1)CC2` (centres undefined): the Inhibition turned out to be 100% in assay [1], 19% in assay [2] and 4% in assay [3].
On to `COc1ccc(OC)c(NC(=O)c2c(-c3c(F)cccc3Cl)noc2C)c1`, for which the results for the Inhibition in assay [1], in assay [2] and in assay [3] were 94%, 25% and 0%, respectively.
Consider `Cc1[nH]c(C)c(-c2ccc(OCCCc3ccccn3)cc2)c(=O)c1Br.Cl`, for which the Inhibition is on record as 98% in assay [1], 97% in assay [2] and 0% in assay [3].
On the same counts, the results for `CCCC(C)Nc1nc(C)cc(N[C@@H](CC(C)C)C(=O)NCCOc2ccccc2)n1.O=C(O)C(F)(F)F` (some centres undefined) are 93%, 28% and 15%.
Regarding `CN(C)CCOc1cc(NC(=O)c2ccc(-c3ccc(Cl)cc3Cl)cc2)ccc1-c1ccccc1`, the Inhibition worked out at 98% in assay [1], 26% in assay [2] and 45% in assay [3].
For `Cc1c(C2CCN(CCCCNC(=O)c3ccc(-c4ccc(C#N)cc4)cc3)CC2)c2ccccc2n1CCO`, the results for the Inhibition in assay [1], in assay [2] and in assay [3] were 96%, 99% and 28%, respectively.
Regarding `CNC(=O)c1cnc(Nc2ccc(N3CCN(C)CC3)cc2)nc1Nc1cccc(OC)c1.O=C(O)C(F)(F)F`, the Inhibition in assay [1] is 100%; in assay [2] it was 100%; in assay [3], 19%.
As to `N#Cc1ccc(-c2ccc(C(=O)NCCCCN3CCC(c4ccc5c(c4OCC(N)=O)CCCC5)CC3)cc2)cc1`, the Inhibition in assay [1] was 87%; in assay [2], 23%; in assay [3], 21%.
For the molecule `C(=NNc1nc2ccccc2[nH]1)c1ccccc1OCc1ccccc1`, the results for the Inhibition in assay [1], in assay [2] and in assay [3] were 100%, 90% and 15%, respectively.
For `O=C(Nc1ccc(-c2nc3ccccc3[nH]2)cc1)c1ccc(-c2cccc([N+](=O)[O-])c2)o1` the same measures were 100%, 97% and 47%.
For `Cc1ccc2nc3c(cc(C(=O)NCc4ccccc4)c(=N)n3CCCn3ccnc3)c(=O)n2c1` the same measures were 93%, 0% and 10%.
Regarding `Cc1cccc2nc(-c3cccc(-c4cccc(CNCC5CCCO5)c4)c3)[nH]c12.O=C(O)C(F)(F)F` (centres undefined), the Inhibition amounted to 100% in assay [1], 99% in assay [2] and 26% in assay [3].
As to `COc1ccccc1C1CCN(C2CCC(NC(=O)/C=C/c3cc(F)c(F)cc3F)CC2)CC1` (centres undefined), the Inhibition in assay [1] stood at 85%; in assay [2], 0%; in assay [3] it was 39%.
For `Cc1nnsc1C(=O)Nc1ccc(-c2cccc(-c3nc4cccc(C)c4[nH]3)c2)cc1` the same measures were 98%, 47% and 23%.
`COc1cc(-c2cnc(N)c(-c3nc4ccccc4[nH]3)c2)cc(OC)c1OC.Cl`: the Inhibition is on record as 100% in assay [1], 57% in assay [2] and 59% in assay [3].
With `NC1=NC(c2ccccc2)(c2ccccc2)C(=O)N1Cc1ccc(-c2ccncc2)cc1.O=CO`, the Inhibition in assay [1] is 96%; in assay [2] it was 74%; in assay [3] it was 20%.
In the case of `Clc1ccc2c(N3CCCNCC3)ccnc2c1`, the values for the Inhibition in assay [1], in assay [2] and in assay [3] were 100%, 99% and 11%, respectively.
As for `CCCN1CC[C@@H](CCCc2ccnc3ccc(O)cc23)[C@@H](CC)C1.Cl`, the Inhibition in assay [1] was determined as 93%; in assay [2] it was 14%; in assay [3], 10%.
With `Cc1cccc2nc(-c3cccc(-c4ccc(NC(=O)Cc5c[nH]cn5)cc4)c3)[nH]c12`, the figures for the Inhibition in assay [1], in assay [2] and in assay [3] were 100%, 93% and 4%, respectively.
Consider `NCCNc1ccc([N+](=O)[O-])cc1C(=O)Nc1cccc(C(F)(F)F)c1`, for which the Inhibition in assay [1] turned out to be 94%; in assay [2] it was 33%; in assay [3] it was 1%.
As to `C(=N\Nc1nccc2sc(-c3ccccc3)cc12)/c1cccnc1`, the figures for the Inhibition in assay [1], in assay [2] and in assay [3] were 97%, 10% and 0%, respectively.
In the case of `O=C(Nc1ccccc1)N(Cc1ccc(-c2ccc(CNCc3ccc4c(c3)OCO4)cc2)cc1)C1CCN(Cc2ccccc2)CC1.O=C(O)C(F)(F)F`, the Inhibition in assay [1] is given as 98%; in assay [2] it was 41%; in assay [3], 21%.
Regarding `Cl.Clc1ccc2c(NCCNc3ccnc4cc(Cl)ccc34)ccnc2c1`, the Inhibition in assay [1] came to 100%; in assay [2], 96%; in assay [3], 6%.
